The values that follow come from PubChem BioAssay (EPA / NIEHS).

Read-out in assay [1]: Human Leukocyte Antigen - DR isotype (HLADR), HLA-DRA (gene 3122)
In words: BSK_BE3C_HLADR: BioMAP Diversity Plus: BE3C Assay for Human Leukocyte Antigen - DR isotype (HLADR) Biomarker Activity (AID 2283032). The following applies: primary human bronchial epithelial cells; actives raise or lower the signal. The procedure, abridged: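 Cell-surface HLA-DR ELISA readout at 24 h after dosing in the BE3C primary human lung bronchial epithelial system; gain or loss of signal against DMSO, with parallel sulforhodamine B staining of total protein for overt cytotoxicity.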

Read-out in assay [2]: Vascular cell adhesion molecule 1 (VCAM1), VCAM1 (gene 7412)
In words: BSK_4H_VCAM1: BioMAP Diversity Plus: 4H Assay for Vascular cell adhesion molecule 1 (VCAM1) Biomarker Activity (AID 2283033).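 As to outcome: cell-surface VCAM-1 protein measured by ELISA.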 The following applies: primary human endothelial cells (HUVEC); actives raise or lower the signal. The procedure, abridged: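 VCAM-1 ELISA read 24 h after chemical dosing of HUVEC in the BioMAP 4H system, with gain or loss of signal fitted relative to DMSO. Parallel SRB staining (560 nm) checked overt cytotoxicity.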

Read-out in assay [3]: Interferon-gamma inducible Protein 10 (IP10), CXCL10 (gene 3627)
In words: BSK_BE3C_IP10: BioMAP Diversity Plus: BE3C Assay for Interferon-gamma inducible Protein 10 (IP10) Biomarker Activity (AID 2283034). The following applies: primary human bronchial epithelial cells; actives raise or lower the signal. In a few lines: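 IP-10 quantified by ELISA in human primary bronchial epithelial cell cultures at 24 hours post-dosing. Gain or loss of signal fitted relative to DMSO; parallel SRB staining assessed overt cytotoxicity.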

Read-out in assay [4]: Monokine induced gamma interferon (MIG), CXCL9 (gene 4283)
Description: BSK_BE3C_MIG: BioMAP Diversity Plus: BE3C Assay for Monokine induced gamma interferon (MIG) Biomarker Activity (AID 2283035). The following applies: primary human bronchial epithelial cells; actives raise or lower the signal. In a few lines:
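hu bronchial epithelial 1° cells, 24 h cpd; MIG by ELISA; bidirectional fit, DMSO = baseline.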

Read-out in assay [5]: Transforming growth factor beta 1 (TGFb1), TGFB1 (gene 7040)
Description: BSK_BE3C_TGFb1: BioMAP Diversity Plus: BE3C Assay for Transforming growth factor beta 1 (TGFb1) Biomarker Activity (AID 2283036;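 also: TGF-b1 protein level measured by ELISA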). The following applies: primary human bronchial epithelial cells; actives raise or lower the signal. In a few lines:
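ELISA readout of TGF-b1 from human lung bronchial epithelial primary cells, taken 24 h post-treatment. Gain or loss of signal fitted relative to DMSO baseline, with parallel SRB staining for overt cytotoxicity.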

Read-out in assay [6]: Plasminogen activator inhibitor-1 (PAI1), SERPINE1 (gene 5054)
In words: BSK_BE3C_PAI1: BioMAP Diversity Plus: BE3C Assay for Plasminogen activator inhibitor-1 (PAI1) Biomarker Activity (AID 2283037). The following applies: primary human bronchial epithelial cells; actives raise or lower the signal. In a few lines:
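PAI-1 was measured by ELISA in human primary bronchial epithelial cultures 24 h after chemical dosing, with cytotoxicity checked by SRB total-protein staining in parallel cultures. Activity was fitted in both directions relative to DMSO.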

Read-out in assay [7]: Urokinase-type plasminogen activator receptor (uPAR), PLAUR (gene 5329)
In words: BSK_BE3C_uPAR: BioMAP Diversity Plus: BE3C Assay for Urokinase-type plasminogen activator receptor (uPAR) Biomarker Activity (AID 2283039).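 Also: cells exposed to compound for one day before measurement.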 The following applies: primary human bronchial epithelial cells; actives raise or lower the signal. In a few lines:
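uPAR levels were measured by ELISA after 24 h compound treatment of primary human bronchial epithelial cells, fitted in both directions relative to DMSO. Parallel SRB staining served as the cytotoxicity read-out.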

Read-out in assay [8]: Interleukin-6 (IL6), IL6 (gene 3569)
Description: BSK_CASM3C_IL6: BioMAP Diversity Plus: CASM3C Assay for Interleukin-6 (IL6) Biomarker Activity for (AID 2283040). The following applies: primary human coronary artery smooth muscle cells; actives raise or lower the signal.

Read-out in assay [9]: Tissue plasminogen activator (tPA), PLAT (gene 5327)
Description: BSK_BE3C_tPA: BioMAP Diversity Plus: BE3C Assay for Tissue plasminogen activator (tPA) Biomarker Activity (AID 2283041).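 Also: tPA level quantified by ELISA one day after compound addition.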 The following applies: primary human bronchial epithelial cells; actives raise or lower the signal. The procedure, abridged: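 tPA measured by ELISA 24 h after dosing human primary bronchial epithelial cells (BE3C system). Changes in either direction were fitted against DMSO. Parallel cultures were stained with SRB to flag overt cytotoxicity.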

Read-out in assay [10]: Interleukin-8 (IL8), CXCL8 (gene 3576)
Description: BSK_CASM3C_IL8: BioMAP Diversity Plus: CASM3C Assay for Interleukin-8 (IL8) Biomarker Activity (AID 2283042).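 Also: IL-8 protein level quantified by ELISA.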 The following applies: primary human coronary artery smooth muscle cells; actives raise or lower the signal.

Read-out in assay [11]: Human Leukocyte Antigen - DR isotype (HLADR), HLA-DRA (gene 3122)
In words: BSK_CASM3C_HLADR: BioMAP Diversity Plus: CASM3C Assay for Human Leukocyte Antigen - DR isotype (HLADR) Biomarker Activity (AID 2283043).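 Also: cell-surface HLA-DR protein level quantified by ELISA.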 The following applies: primary human coronary artery smooth muscle cells; actives raise or lower the signal.

Read-out in assay [12]: Macrophage colony-stimulating factor (MCSF), CSF1 (gene 1435)
Description: BSK_CASM3C_MCSF: BioMAP Diversity Plus: CASM3C Assay for Macrophage colony-stimulating factor (MCSF) Biomarker Activity (AID 2283044).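 Also: M-CSF protein amount quantified by ELISA after 24 h exposure.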 The following applies: primary human coronary artery smooth muscle cells; actives raise or lower the signal.

Read-out in assay [13]: Low-density lipoprotein receptor (LDLR), LDLR (gene 3949)
Description: BSK_CASM3C_LDLR: BioMAP Diversity Plus: CASM3C Assay for Low-density lipoprotein receptor (LDLR) Biomarker Activity (AID 2283045).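 Also: LDLR protein level on the cell surface quantified by ELISA.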 The following applies: primary human coronary artery smooth muscle cells; actives raise or lower the signal.

Read-out in assay [14]: Monocyte Chemoattractant Protein-1 (MCP1), CCL2 (gene 6347)
In words: BSK_CASM3C_MCP1: BioMAP Diversity Plus: CASM3C Assay for Monocyte Chemoattractant Protein-1 (MCP1) Biomarker Activity (AID 2283046).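 Also: MCP-1 level quantified by ELISA 24 h after dosing.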 The following applies: primary human coronary artery smooth muscle cells; actives raise or lower the signal.

Assay [15] is described as follows: BSK_CASM3C_Proliferation: Cell Proliferation Assessment in the BioMAP Diversity Plus: CASM3C Assay (AID 2283047).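 Also: sulforhodamine B total protein stain as relative cell number at 560 nm; sub-confluent cells exposed 48 h before staining; fitted both ways against DMSO so gain or loss of cell number.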 The following applies: primary human coronary artery smooth muscle cells.
Read-out in assay [16]: Monokine induced gamma interferon (MIG), CXCL9 (gene 4283)
Description: BSK_CASM3C_MIG: BioMAP Diversity Plus: CASM3C Assay for Monokine induced gamma interferon (MIG) Biomarker Activity (AID 2283048). The following applies: primary human coronary artery smooth muscle cells; actives raise or lower the signal.

Read-out in assay [17]: serum amyloid A (SAA), SAA1 (gene 6288)
In words: BSK_CASM3C_SAA: BioMAP Diversity Plus: CASM3C Assay for serum amyloid A (SAA) Biomarker Activity (AID 2283049).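 Also: SAA protein level quantified by ELISA.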 The following applies: primary human coronary artery smooth muscle cells; actives raise or lower the signal.

A short description of assay [18]: BSK_CASM3C_SRB: Viability Assessment in the BioMAP Diversity Plus: CASM3C Assay (AID 2283050). The following applies: primary human coronary artery smooth muscle cells.
Read-out in assay [19]: Thrombomodulin, THBD (gene 7056)
Description: BSK_CASM3C_Thrombomodulin: BioMAP Diversity Plus: CASM3C Assay for Thrombomodulin Biomarker Activity (AID 2283051).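 Also: thrombomodulin protein level measured by ELISA 24 h after dosing.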 The following applies: primary human coronary artery smooth muscle cells; actives raise or lower the signal.

Read-out in assay [20]: urokinase plasminogen activator (uPA), PLAU (gene 5328)
Description: BSK_BE3C_uPA: BioMAP Diversity Plus: BE3C Assay for urokinase plasminogen activator (uPA) Biomarker Activity (AID 2283038).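 Also: uPA protein level quantified by ELISA in cell cultures; uPA read one day after compound addition.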 The following applies: primary human bronchial epithelial cells; actives raise or lower the signal. In a few lines:
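Human primary bronchial epithelial cells were exposed to chemical for 24 h, then uPA levels were measured by ELISA. Responses were fitted bidirectionally against DMSO as negative control and baseline. Parallel SRB staining of total protein gauged overt cytotoxicity.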

Calls of active or inactive are those of the source. The calls were made as follows: active = hit-call score of the fitted dose curve at least 0.9, where 1 is the maximum; inactive = score below 0.9.

Consider `Cn1cc[nH]c1=S`, for which the result in assay [1], in assay [2], in assay [3], in assay [4], in [5] and in assay [6] was inactive. Besides, the result in assay [7], in [8], in assay [9], in assay [10], in [11] and in [12] was inactive. Moreover, the result in [13], in assay [14], in assay [15], in [16], in [17] and in [18] was inactive. Further, the outcome in [19] was inactive.

Turning to `FC(F)(F)C(F)(F)C(F)(F)C(F)(F)C(F)(F)C(F)(F)I`, the outcome in assay [1], in assay [2], in assay [3], in assay [4], in assay [6] and in assay [7] was inactive. Moreover, the outcome in assay [8], in assay [9], in assay [10], in assay [11], in [12] and in [13] was inactive. Further, the outcome in assay [14], in [15], in [16], in assay [17], in assay [18] and in assay [19] was inactive.

A word on the AC50: it is the concentration at which the activity in the assay is half-maximal. As to `S=P(N1CC1)(N1CC1)N1CC1`, the result in [1], in assay [2], in assay [3], in assay [4], in assay [5] and in [6] was inactive. In addition, the result in assay [7], in assay [8], in assay [9], in assay [10], in assay [11] and in assay [12] was inactive. For the same compound, the result in [13], in assay [14], in [16], in assay [17], in assay [18] and in [19] was inactive. Also, the AC50 in assay [15] is 20.9 µM (active).

Consider `CCCCCCOC(=O)CC(CC(=O)OCCCCCC)(OC(=O)CCC)C(=O)OCCCCCC`, for which the result in assay [1], in [2], in [3], in assay [4], in assay [5] and in assay [6] was inactive. Moreover, the outcome in assay [7], in assay [8], in assay [9], in assay [10], in [11] and in [12] was inactive. In addition, the outcome in [13], in assay [14], in [15], in assay [16], in assay [17] and in assay [18] was inactive. The outcome in [19] was inactive.

With `OCCNCCO`, the result in assay [1], in [2], in assay [3], in assay [4], in assay [5] and in assay [6] was inactive. For the same compound, the outcome in assay [7], in [8], in assay [9], in assay [10], in [11] and in [12] was inactive. For the same compound, the result in [13], in assay [14], in assay [15], in assay [16], in [17] and in [18] was inactive. The outcome in assay [19] was inactive.

Take `c1ccc(C(O[C@@H]2CCCN(CCc3ccc4c(c3)OCO4)C2)c2ccccc2)cc1`: the AC50 was 20 µM (active) in [1], 26.9 µM (active) in assay [2], 17.3 µM (active) in assay [13] and 32.5 µM (active) in assay [15]. Besides, the outcome in assay [3], in assay [4], in assay [5], in assay [6], in assay [7] and in assay [8] was inactive. Further, the result in assay [9], in assay [10], in assay [11], in assay [12], in assay [14] and in [16] was inactive. The outcome in assay [17], in assay [18] and in assay [19] was inactive.

Consider `FC(F)(F)COC(OCC(F)(F)F)OCC(F)(F)F`, for which the result in assay [1], in assay [2], in [3], in [4], in assay [6] and in assay [20] was inactive. For the same compound, the outcome in assay [7], in assay [8], in assay [9], in assay [10], in [11] and in assay [12] was inactive. In addition, the outcome in assay [13], in assay [14], in [15], in assay [16], in assay [17] and in assay [18] was inactive. In addition, in assay [19], the result was inactive.
